This note sets out measurements from paper PMC4242493, “Sequence specificity incompletely defines the genome-wide occupancy of Myc”.

In all, about 33,000 sequences were measured (“normalized occupancy”: median about 0.075, highest 2% from about 0.095 on). Shown is part of a subset that was picked to be rich in the highest values.

The target of the experiment is MaxL homodimer (Homo sapiens, UniProt P61244 1-160). In words: universal protein-binding microarray (PBM); PBS-based mixture, 10 nM His-tagged protein dimer, 2% milk, 200 ng/uL BSA, 50 ng/uL salmon testes DNA, 0.02% TX-100; detection with Alexa 488 anti-His antibody;; high values mean tight binding. Particulars: protein: recombinant; tags: C-terminal His-tag (pET21a); chain copies: 2; dsDNA, one strand shown. In a few lines: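 Binding occupancy is a fluorescence intensity normalised to the intensity of the highest-ranked sequence word. Those intensities came from 8-mers on Agilent 4 x 44 K 'all 10-mer' universal arrays incubated with 10 nM His-tagged protein dimer. Bound protein was detected with 10 ng/μL fluorophore-conjugated anti-His antibody before scanning on a GenePix 4400A.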
Sequence of MaxL homodimer (P61244 whole entry): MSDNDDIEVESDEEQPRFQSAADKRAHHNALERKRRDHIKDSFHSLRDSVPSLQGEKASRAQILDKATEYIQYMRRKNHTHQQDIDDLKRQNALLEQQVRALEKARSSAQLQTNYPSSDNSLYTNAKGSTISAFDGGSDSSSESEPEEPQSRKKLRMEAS
Consider AACTCGCG, for which the binding signal came out at 0.0749 normalized occupancy.

Consider GTAGGCTA, for which the binding signal was 0.0748 normalized occupancy.

As for CTCTCAGC, the binding signal is 0.0719 normalized occupancy.

On to AGAGTGCA, for which the binding signal came out at 0.0743 normalized occupancy.

On to CTGTTATC, for which the binding signal is 0.078 normalized occupancy.

As to GGCGGTGA, the binding signal is 0.0725 normalized occupancy.

With ACCGGTAG, the binding signal amounted to 0.0719 normalized occupancy.

In the case of GATATTCC, the binding signal is 0.0765 normalized occupancy.

Consider CTCGCCTC, for which the binding signal came to 0.0748 normalized occupancy.

Consider AGAGCATA, for which the binding signal was determined as 0.0815 normalized occupancy.

Regarding GGGCATGA, the binding signal was determined as 0.087 normalized occupancy.

ACACGCGG: the binding signal worked out at 0.143 normalized occupancy.

As for CATCAAGC, the binding signal is 0.0726 normalized occupancy.

As to CATGCTAA, the binding signal is 0.091 normalized occupancy.

On to AGTATCAA, for which the binding signal is 0.0766 normalized occupancy.

On to GTGAATAA, for which the binding signal came to 0.0848 normalized occupancy.

GCTCCTAA: the binding signal was 0.0767 normalized occupancy.

As for GATCTTGC, the binding signal turned out to be 0.0794 normalized occupancy.

In the case of CACATACG, the binding signal was determined as 0.0784 normalized occupancy.

Consider AAATAGTT, for which the binding signal is 0.0744 normalized occupancy.

In the case of CCATGCGC, the binding signal was determined as 0.121 normalized occupancy.

Take AAACACAG: the binding signal turned out to be 0.0769 normalized occupancy.

As for CCATTCTA, the binding signal is 0.0759 normalized occupancy.

Turning to ACTCATAC, the binding signal worked out at 0.074 normalized occupancy.

Consider GATGTGGC, for which the binding signal is 0.0839 normalized occupancy.

For CATGCTGG, the binding signal is 0.125 normalized occupancy.

Consider GATCATGA, for which the binding signal is 0.0863 normalized occupancy.

In the case of GCCTCTCC, the binding signal amounted to 0.076 normalized occupancy.

Consider CAACATGA, for which the binding signal is 0.0936 normalized occupancy.

As for GCATGCGA, the binding signal was found to be 0.119 normalized occupancy.

Regarding CACGTTGG, the binding signal was 0.122 normalized occupancy.

Turning to GAGGTGGC, the binding signal stood at 0.0764 normalized occupancy.

On to ATATGCAC, for which the binding signal stood at 0.092 normalized occupancy.

For TCTCGAAA, the binding signal was 0.0729 normalized occupancy.

With AAGCACGT, the binding signal turned out to be 0.102 normalized occupancy.

Turning to ACACCAAG, the binding signal was 0.0798 normalized occupancy.

Turning to AAATGCGT, the binding signal worked out at 0.0858 normalized occupancy.

As for ACCGTGTG, the binding signal is 0.0873 normalized occupancy.

With CCATATAG, the binding signal was 0.087 normalized occupancy.

As for AGCATGTG, the binding signal turned out to be 0.164 normalized occupancy.

Take GAAAGCGC: the binding signal came out at 0.0724 normalized occupancy.

Take ACGTGGCA: the binding signal came out at 0.106 normalized occupancy.

As to ATAACGTC, the binding signal is 0.0773 normalized occupancy.

On to AGTGTTAA, for which the binding signal was found to be 0.0742 normalized occupancy.

With CAACAATC, the binding signal came out at 0.0759 normalized occupancy.

Regarding ATTGAGAG, the binding signal is 0.0765 normalized occupancy.

Turning to CACACATC, the binding signal was determined as 0.0888 normalized occupancy.

For the sequence TACATCTA, the binding signal amounted to 0.0787 normalized occupancy.

On to ATGTGAAG, for which the binding signal is 0.0891 normalized occupancy.

AGCACGTG: the binding signal was found to be 1 normalized occupancy.

Take GCATGATA: the binding signal is 0.0994 normalized occupancy.

As for AGGATGAC, the binding signal was 0.0813 normalized occupancy.

Consider GAATGTGA, for which the binding signal turned out to be 0.0817 normalized occupancy.

Take CGGAGGTA: the binding signal was found to be 0.0743 normalized occupancy.

With AAGTGCAT, the binding signal worked out at 0.085 normalized occupancy.

Regarding CACGCGCG, the binding signal turned out to be 0.133 normalized occupancy.

Turning to CATGGGGG, the binding signal is 0.0995 normalized occupancy.

Turning to CCCGTGTC, the binding signal came to 0.0814 normalized occupancy.

Consider CGTGGTTC, for which the binding signal was 0.0858 normalized occupancy.

As for ACCACGTA, the binding signal was 0.0816 normalized occupancy.

Take ATAACGCC: the binding signal is 0.0792 normalized occupancy.

Take ACCCACTA: the binding signal was 0.085 normalized occupancy.

As for CCGAGTAG, the binding signal worked out at 0.0732 normalized occupancy.

As to CCGTGACC, the binding signal is 0.075 normalized occupancy.

Turning to AATGCTTA, the binding signal came to 0.0806 normalized occupancy.

As for ACATGGTG, the binding signal was 0.0914 normalized occupancy.

Consider CTATATGC, for which the binding signal stood at 0.0831 normalized occupancy.

For the sequence AATGCATC, the binding signal was determined as 0.0763 normalized occupancy.

In the case of AAGCATAT, the binding signal was 0.0839 normalized occupancy.

With ACAGGTCA, the binding signal was 0.0797 normalized occupancy.

For the sequence ATGTCTCG, the binding signal worked out at 0.0802 normalized occupancy.

For the sequence CGAAATAC, the binding signal was 0.0768 normalized occupancy.

Consider ATCGCGTG, for which the binding signal was found to be 0.127 normalized occupancy.

As for AATGCTCA, the binding signal worked out at 0.0829 normalized occupancy.

Consider AGGCATTG, for which the binding signal turned out to be 0.0775 normalized occupancy.

On to ACTATTCG, for which the binding signal worked out at 0.0759 normalized occupancy.

With GAACATAC, the binding signal was determined as 0.0829 normalized occupancy.

AAACGTGG: the binding signal was determined as 0.123 normalized occupancy.

Turning to AGACACGC, the binding signal was found to be 0.0922 normalized occupancy.

In the case of CAATTAAA, the binding signal turned out to be 0.0744 normalized occupancy.

In the case of AACAAGCC, the binding signal turned out to be 0.0718 normalized occupancy.

Regarding CATGGTAA, the binding signal is 0.0939 normalized occupancy.

Take CTCGAAAA: the binding signal was determined as 0.0738 normalized occupancy.

Take CGTTATGA: the binding signal amounted to 0.0829 normalized occupancy.

As for ACGTGTAG, the binding signal was 0.103 normalized occupancy.

As for GCCCCACA, the binding signal came to 0.0784 normalized occupancy.

Consider AGTCCCCC, for which the binding signal was found to be 0.0801 normalized occupancy.

Turning to AATGCGCA, the binding signal is 0.0804 normalized occupancy.

For the sequence GCATAAGA, the binding signal was determined as 0.0799 normalized occupancy.

For the sequence AACTTATT, the binding signal was 0.0797 normalized occupancy.

As to AGTAGTAA, the binding signal was determined as 0.0731 normalized occupancy.

GCACGTCC: the binding signal was determined as 0.0788 normalized occupancy.

As for AATCGTAC, the binding signal was found to be 0.0751 normalized occupancy.

With GACAGTAA, the binding signal was 0.0794 normalized occupancy.

Turning to CAACGTGG, the binding signal came out at 0.154 normalized occupancy.

On to AGTCACAG, for which the binding signal is 0.0732 normalized occupancy.

GATGTGCC: the binding signal stood at 0.0796 normalized occupancy.

Regarding AACATGTA, the binding signal turned out to be 0.0923 normalized occupancy.

Consider AAGAGCAG, for which the binding signal was determined as 0.0746 normalized occupancy.

As to CTACATGC, the binding signal was determined as 0.089 normalized occupancy.

CACATGAG: the binding signal stood at 0.109 normalized occupancy.

With CATATGCA, the binding signal is 0.0978 normalized occupancy.

CGGTGTAC: the binding signal amounted to 0.0764 normalized occupancy.

With GCACGTTA, the binding signal turned out to be 0.104 normalized occupancy.

Take AGCATAAC: the binding signal was determined as 0.0787 normalized occupancy.

In the case of CCTACAGC, the binding signal worked out at 0.0762 normalized occupancy.

For the sequence ACCCACGA, the binding signal is 0.0913 normalized occupancy.

Take CCGCATGC: the binding signal is 0.128 normalized occupancy.

Consider CGCGTGTA, for which the binding signal was 0.123 normalized occupancy.

Turning to TACTAATA, the binding signal turned out to be 0.0814 normalized occupancy.

Regarding CCATGGCC, the binding signal turned out to be 0.0766 normalized occupancy.

Consider ACCTGTAA, for which the binding signal worked out at 0.0823 normalized occupancy.

Regarding AGTCACAA, the binding signal was 0.0805 normalized occupancy.

In the case of ACAATGTA, the binding signal came out at 0.085 normalized occupancy.

For the sequence ACAGGTGG, the binding signal was determined as 0.0985 normalized occupancy.

For the sequence GTGCCTTA, the binding signal was determined as 0.0789 normalized occupancy.

As to GATGTGAA, the binding signal was found to be 0.0819 normalized occupancy.

Regarding AACACGGT, the binding signal is 0.0777 normalized occupancy.

For GATGAAAC, the binding signal was 0.0811 normalized occupancy.

Consider CGCAAGAG, for which the binding signal amounted to 0.0757 normalized occupancy.

As for AAGCATAA, the binding signal was determined as 0.0767 normalized occupancy.

As for ATGCAATG, the binding signal amounted to 0.08 normalized occupancy.

Turning to AAGACAGG, the binding signal was 0.0727 normalized occupancy.

With GCAATCAC, the binding signal came out at 0.0763 normalized occupancy.

For the sequence CGTACTGA, the binding signal stood at 0.0729 normalized occupancy.

GATGCCGA: the binding signal was determined as 0.0738 normalized occupancy.

On to ACAACATC, for which the binding signal stood at 0.0778 normalized occupancy.

On to CGTGCGCA, for which the binding signal was found to be 0.0967 normalized occupancy.

Turning to GTATGATA, the binding signal was found to be 0.0877 normalized occupancy.

As to CGCGTGCA, the binding signal turned out to be 0.134 normalized occupancy.

In the case of ATGCCAAC, the binding signal came to 0.0785 normalized occupancy.

Regarding ATACATGC, the binding signal was found to be 0.104 normalized occupancy.

As to TCCTAAGA, the binding signal was 0.0773 normalized occupancy.

Regarding ACACATCT, the binding signal is 0.0851 normalized occupancy.

As to AAATGCAG, the binding signal was found to be 0.0778 normalized occupancy.

With ACACATTC, the binding signal is 0.0866 normalized occupancy.

TCATATGA: the binding signal is 0.0914 normalized occupancy.

On to TCAATAGA, for which the binding signal turned out to be 0.0745 normalized occupancy.

Regarding CACATGTA, the binding signal was determined as 0.147 normalized occupancy.

Take TCACGCCA: the binding signal turned out to be 0.0851 normalized occupancy.

For TAGACCTA, the binding signal is 0.0731 normalized occupancy.

As for ACGCGTCA, the binding signal is 0.0796 normalized occupancy.

As for GAACACGA, the binding signal was 0.0948 normalized occupancy.

GATGCTAC: the binding signal was determined as 0.081 normalized occupancy.

Regarding AATGGTAC, the binding signal worked out at 0.0764 normalized occupancy.

Regarding ACCTTCAA, the binding signal is 0.0719 normalized occupancy.

Regarding AAGCATAC, the binding signal came out at 0.0751 normalized occupancy.

Turning to AGGTGTAG, the binding signal stood at 0.0785 normalized occupancy.

AATGTGAG: the binding signal came out at 0.0853 normalized occupancy.

On to AGCTCCAA, for which the binding signal stood at 0.0722 normalized occupancy.

Regarding GTTTGTGA, the binding signal turned out to be 0.0718 normalized occupancy.

In the case of CATTTGAG, the binding signal was 0.0913 normalized occupancy.

With TGCCAAAA, the binding signal was determined as 0.0792 normalized occupancy.

Consider TCATGCCA, for which the binding signal was 0.0861 normalized occupancy.

CCTTGCGA: the binding signal is 0.0752 normalized occupancy.

Turning to GATGCGAC, the binding signal came out at 0.0759 normalized occupancy.

Consider CGCATCCG, for which the binding signal was found to be 0.0736 normalized occupancy.

AAGCATCA: the binding signal was found to be 0.076 normalized occupancy.

Turning to CAAGCATG, the binding signal was found to be 0.105 normalized occupancy.

For the sequence CATGCACC, the binding signal amounted to 0.0986 normalized occupancy.

ACCACAAA: the binding signal amounted to 0.0758 normalized occupancy.

For GCATTCTA, the binding signal amounted to 0.0844 normalized occupancy.

For the sequence GAAGGTGC, the binding signal was determined as 0.0733 normalized occupancy.

With ACTTCGGG, the binding signal was 0.0726 normalized occupancy.

In the case of AATGTGCG, the binding signal is 0.0957 normalized occupancy.

For the sequence CACGTTCC, the binding signal stood at 0.096 normalized occupancy.

As for ACGTGGAA, the binding signal turned out to be 0.108 normalized occupancy.

Consider CTACTTGA, for which the binding signal worked out at 0.0752 normalized occupancy.

For the sequence CATGTGGC, the binding signal was determined as 0.165 normalized occupancy.

Regarding CACATGCA, the binding signal is 0.138 normalized occupancy.

With CCATGGGG, the binding signal was found to be 0.0949 normalized occupancy.

ATCACATG: the binding signal turned out to be 0.158 normalized occupancy.

On to ACGTGGCG, for which the binding signal was 0.107 normalized occupancy.
